A selection: hits, their analogues and other compounds. The true share with any hit is near 3%.
PfHsp90 yeast 2: inhibits growth of yeast expressing Plasmodium falciparum Hsp90; inhibition, % at 9.4 µM; AID 504621; S. cerevisiae expressing PfHsp90, BacTiter-Glo ATP, 48 h; yeast lacking PDR1 and PDR3 efflux regulators; 310,000 tested, 0.32% active;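 active = every replicate shows inhibition above about 80%, whatever the replicate mean, limit read from the data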;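 note: 0% = DMSO neutral controls and 100% = 20 µM radicicol positive controls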
MITF act: MITF TRPM1 promoter activation in melanoma cells; 300,000 tested, 0.75% active; AID 588334; SK-MEL-5 TRPM1-promoter luciferase, 24 h; % of positive control, neutral wells = 0; activation, % at 12.5 µM;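 active = mean activation of at least 80% with every replicate also reaching 80%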;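 note: 0% = neutral control wells and 100% = parthenolide positive control wells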
Glyco luc inh: blocks N-linked glycosylation in D54 reporter cells | D54 ERlucT glycosylation luciferase reporter, 24 h; percent of 100 nM tunicamycin response | reporter increase, % at 12.5 µM | 360,000 tested, 0.23% active | AID 588692;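 active = mean luciferase reporter signal, scaled so untreated is 0 and the glycosylation-blocking control 100, at or above a set limit in every replicate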;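 note: luciferase carries N-glycosylation sites so blocking glycosylation raises the light; 0% = median of neutral control wells and 100% = median of 100 nM tunicamycin wells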
esBAF inh: blocks esBAF chromatin remodeling in mouse ES cells; Bmi1-luciferase knock-in reporter, 24 h; 100% = twice the neutral-well signal; reporter increase, % at 12.5 µM; 350,000 tested, 2% active; in the data active = activation above about 40%;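 note: 0% = median of the plate's neutral control wells and 100% = double that signal; a rise in the Bmi1 reporter signal indicates esBAF inhibition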
Wnt act: Wnt/beta-catenin pathway activation; Wnt/beta-catenin reporter cell assay, activator, plate reader; activation, % at 9.35 µM; 300,000 tested, 1.2% active; in the data active = activation above about 30%, passing the limit was not always enough;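 note: 0% = neutral control wells and 100% = positive control wells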
Vif inh: HIV Vif inhibition. HEK293T cells, Vif self-association by quenched fluorescence, imaging, 24 h. 340,000 tested, 0.35% active. inhibition, % at 7.49 µM; in the data active = inhibition above about 50%, passing the limit was not always enough
* = called active by the depositor; nt = no result given.

SMILES	PfHsp90 yeast 2	MITF act	Glyco luc inh	esBAF inh	Wnt act	Vif inh
CC(Oc1ccc2c(-c3ccccc3)cc(=O)oc2c1)C(=O)NC(Cc1c[nH]c2ccc(O)cc12)C(=O)O (stereo not drawn)	4	-13	2	-6	-1	9
COc1ccccc1NC(=O)c1ccc(-c2ccc(Br)cc2)o1	nt	3	23	nt	nt	nt
O=C(C[C@@H]1C=C[C@@H](NS(=O)(=O)c2ccccc2)[C@@H](CO)O1)NCCN1CCCCC1	nt	nt	nt	-6	nt	nt
COc1ccc(-c2cc3ccccc3oc2=O)cc1NC(=O)c1ccc(Br)o1	-34	53	-4	-7	nt	6
c1ccc2c(c1)NC1(CCCCC1)n1c-2nc2ccccc21	0	58	3	23	10	3
C/C(=N\Nc1nncc2ccccc12)c1ccc(O)cc1	-2	8	-12	2	29	-32
COc1ccccc1C(=O)NCCC(=O)N1CCN(S(=O)(=O)c2cccc(Cl)c2)CC1	21	-1	4	8	1	19
COc1ccc(CSc2nc3ccccc3[nH]2)cc1	-6	29	-12	11	25	nt
O=C(Nc1nc(-c2ccc(Cl)cc2)cs1)C1=COCCO1	4	99*	3	nt	-2	-5
Cc1ccc2nc(SCn3nnc4ccccc4c3=O)[nH]c2c1	-34	34	-12	nt	-1	-11
CC(=O)Nc1ccc(NC(=O)/C(Cl)=C/c2ccccc2)cc1	-20	111*	-2	53*	-1	5
CCc1ccc2nc(N)sc2c1	6	57	-1	nt	1	-2
O=C(Nc1ccccc1)c1ccc(-c2ccc(Br)cc2)o1	-10	nt	8	7	33*	-9
O=C(CSc1ccsc1[N+](=O)[O-])NCc1ccco1	-22	-5	2	nt	33*	5
CO[C@@H](CN(C)S(=O)(=O)c1ccc(Cl)cc1)[C@H](C)CN([C@@H](C)CO)S(=O)(=O)c1cccc(Cl)c1	nt	nt	nt	4	nt	nt
Cc1occc1C(=O)N/N=C/C=C\c1ccccc1[N+](=O)[O-]	-11	2	-1	nt	2	-3
c1ccc(-c2csc(Nc3ccc4c(c3)OCCO4)n2)cc1	-13	23	-12	14	46*	nt
Fc1ccccc1-c1cc2ncccc2cn1	2	71	1	30	34*	4
Cc1cccc(OCC(=O)Nc2ccc3c(C)cc(=O)oc3c2)c1	-10	14	3	nt	nt	0
O=C(COC(=O)/C=C/C(=O)OCC(=O)Nc1ccccc1F)Nc1ccccc1F	9	-13	1	nt	5	79*
O=C(Nc1ccc2c(c1)oc1ccccc12)N1CCOCC1	-1	56	0	60*	nt	4
Cc1cccc(-n2c(C)nc3ccsc3c2=O)c1	12	nt	1	nt	0	3
CCCC(=O)NC(c1cccs1)c1cc([N+](=O)[O-])c2cccnc2c1O (stereo not drawn)	67	-5	-10	nt	-5	-5
COc1ccc(-c2c(C)c3ccc(OCC(C)=O)cc3oc2=O)cc1	nt	nt	nt	68*	27	-5
Cc1ccc(S(=O)(=O)N(C)C[C@H]2OCCCC[C@@H](C)Oc3ccc(NC(=O)Nc4c(C)noc4C)cc3C(=O)N([C@@H](C)CO)C[C@@H]2C)cc1	nt	nt	nt	4	nt	nt
CCOC(=O)CSc1cc(C(F)(F)F)nc(-c2ccccn2)n1	-30	nt	3	-6	nt	-2
COc1ccc2c(c1OC)C(=O)N1N=C(c3ccc(Br)cc3)CC21 (stereo not drawn)	21	23	1	nt	nt	-3
CN1CCN(C(=S)c2ccc(OCC(=O)Nc3cccc(C(F)(F)F)c3)cc2)CC1	2	-1	-1	-4	nt	54*
CCOC(=O)C1CCCN(c2ncnc3c2cnn3-c2cccc(C)c2)C1 (stereo not drawn)	16	-20	-8	-10	nt	nt
COc1cc2ccccc2cc1C(=O)Nc1cc(C)ccn1	-3	31	-1	55*	26	-5

Compound activity as filed in PubChem BioAssay.
